The supplement of paper PMC7411054
Structures can show the parent of a compound that is named as a salt.

Legend:
Settings in all cases: treatment time: 24 h
A549-ACTB-RAB5A [1] = test: lowest phenotypically active concentration; higher = less potent
Method in brief: (§1)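 Each of fifteen gene-edited A549, HepG2 and WPMY1 reporter lines, marked with BFP for segmentation and GFP and RFP/FusionRed, was treated in four wells at 0.3, 1, 3 or 9 µM for 24 h prior to live imaging. Normalisation of per-well live-cell features used solvent control wells. Deviation needed ≥3 of 4 wells beyond the 95th percentile of control Euclidean distances, and reproducibility needed a median replicate Pearson correlation above the 95th percentile of non-replicates. Both were required for phenotypic activity.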

A549-CANX-COX4 [2] = test: as above
Method in brief: as §1

A549-GM130-SQSTM1 [3] = test: as above
Method in brief: as §1

A549-TP53BP1-CLTA [4] = test: as above
Method in brief: as §1

A549-TUBA1B-RELA [5] = test: as above
Method in brief: as §1

A549-ACTB-RAB5A [6] = test: phenotypically active (imaging signature differs from DMSO and reproducible) at any of 0.3-9 uM (binary (1 = active, 0 = inactive)); higher = active
Method in brief: as §1

A549-CANX-COX4 [7] = test: as above
Method in brief: as §1

A549-GM130-SQSTM1 [8] = test: as above
Method in brief: as §1

A549-TP53BP1-CLTA [9] = test: as above
Method in brief: as §1

A549-TUBA1B-RELA [10] = test: as above
Method in brief: as §1

HepG2-ACTB-RAB5A = test: as above
Method in brief: as §1

HepG2-CANX-COX4 = test: as above
Method in brief: as §1

HepG2-GM130-SQSTM1 = test: as above
Method in brief: as §1

HepG2-TP53BP1-CLTA = test: as above
Method in brief: as §1

HepG2-TUBA1B-RELA = test: as above
Method in brief: as §1

WPMY1-ACTB-RAB5A = test: as above
Method in brief: as §1

WPMY1-CANX-COX4 = test: as above
Method in brief: as §1

WPMY1-GM130-SQSTM1 = test: as above
Method in brief: as §1

WPMY1-TP53BP1-CLTA = test: as above
Method in brief: as §1

WPMY1-TUBA1B-RELA = test: as above
Method in brief: as §1

SMILES	lowest phenotypically active concentration (A549-ACTB-RAB5A [1]) [µM]	lowest phenotypically active concentration (A549-CANX-COX4 [2]) [µM]	lowest phenotypically active concentration (A549-GM130-SQSTM1 [3]) [µM]	lowest phenotypically active concentration (A549-TP53BP1-CLTA [4]) [µM]	lowest phenotypically active concentration (A549-TUBA1B-RELA [5]) [µM]	phenotypically active (A549-ACTB-RAB5A [6])	phenotypically active (A549-CANX-COX4 [7])	phenotypically active (A549-GM130-SQSTM1 [8])	phenotypically active (A549-TP53BP1-CLTA [9])	phenotypically active (A549-TUBA1B-RELA [10])	phenotypically active (HepG2-ACTB-RAB5A)	phenotypically active (HepG2-CANX-COX4)	phenotypically active (HepG2-GM130-SQSTM1)	phenotypically active (HepG2-TP53BP1-CLTA)	phenotypically active (HepG2-TUBA1B-RELA)	phenotypically active (WPMY1-ACTB-RAB5A)	phenotypically active (WPMY1-CANX-COX4)	phenotypically active (WPMY1-GM130-SQSTM1)	phenotypically active (WPMY1-TP53BP1-CLTA)	phenotypically active (WPMY1-TUBA1B-RELA)
CC(C)n1nc(-c2cc3cc(O)ccc3[nH]2)c2c(N)ncnc21	1	1	1	1	1	1 (active)	1 (active)	1 (active)	1 (active)	1 (active)	1 (active)	1 (active)	1 (active)	1 (active)	1 (active)	1 (active)	1 (active)	1 (active)	1 (active)	1 (active)
C=CC(=O)Nc1cccc(CN2C(=O)N(c3c(Cl)c(OC)cc(OC)c3Cl)Cc3cnc(NCCCCN(CC)CC)nc32)c1 [FIIN 1 hydrochloride]	≤ 0.3	3	≤ 0.3	3	1	1 (active)	1 (active)	1 (active)	1 (active)	1 (active)	1 (active)	1 (active)	1 (active)	1 (active)	1 (active)	1 (active)	1 (active)	1 (active)	1 (active)	1 (active)
Cc1cc(Nc2ncc3c(n2)N(C)C(=O)N(c2cc(NC(=O)c4cccc(C(F)(F)F)c4)ccc2C)C3)n(C)n1 [Pluripotin]	≤ 0.3	≤ 0.3	≤ 0.3	≤ 0.3	≤ 0.3	1 (active)	1 (active)	1 (active)	1 (active)	1 (active)	1 (active)	1 (active)	1 (active)	1 (active)	1 (active)	1 (active)	1 (active)	1 (active)	1 (active)	1 (active)
Cc1ccc2nc(NCCN)c3ncc(C)n3c2c1	3	9	3	3	3	1 (active)	1 (active)	1 (active)	1 (active)	1 (active)	1 (active)	1 (active)	1 (active)	1 (active)	1 (active)	1 (active)	1 (active)	1 (active)	1 (active)	1 (active)
CC1=C(C(=O)Nc2cc3cn[nH]c3cc2F)C(c2ccc(C(F)(F)F)cc2)CC(=O)N1 (stereo not given)	≤ 0.3	1	1	≤ 0.3	≤ 0.3	1 (active)	1 (active)	1 (active)	1 (active)	1 (active)	1 (active)	1 (active)	1 (active)	1 (active)	1 (active)	1 (active)	1 (active)	1 (active)	1 (active)	1 (active)
CN1c2ccccc2C(=O)N2CCc3c([nH]c4ccccc34)[C@H]21 [Evodiamine]	1	1	1	3	1	1 (active)	1 (active)	1 (active)	1 (active)	1 (active)	1 (active)	1 (active)	1 (active)	1 (active)	1 (active)	1 (active)	1 (active)	1 (active)	1 (active)	1 (active)
Clc1ccc(N/N=C(\c2ccccc2)c2ccccn2)nc1	1	3	≤ 0.3	3	≤ 0.3	1 (active)	1 (active)	1 (active)	1 (active)	1 (active)	1 (active)	1 (active)	1 (active)	1 (active)	1 (active)	1 (active)	1 (active)	1 (active)	1 (active)	1 (active)
O=C(Nc1c[nH]nc1-c1nc2cc(CN3CCOCC3)ccc2[nH]1)NC1CC1	≤ 0.3	≤ 0.3	≤ 0.3	≤ 0.3	≤ 0.3	1 (active)	1 (active)	1 (active)	1 (active)	1 (active)	1 (active)	1 (active)	1 (active)	1 (active)	1 (active)	1 (active)	1 (active)	1 (active)	1 (active)	1 (active)
CC[C@H](CO)Nc1nc(NCc2ccc(-c3ccccn3)cc2)c2ncn(C(C)C)c2n1	≤ 0.3	≤ 0.3	≤ 0.3	≤ 0.3	≤ 0.3	1 (active)	1 (active)	1 (active)	1 (active)	1 (active)	1 (active)	1 (active)	1 (active)	1 (active)	1 (active)	1 (active)	1 (active)	1 (active)	1 (active)	1 (active)
O=C(Nc1ccc(-c2ccnc(Nc3ccc(N4CCOCC4)cc3)n2)cc1)[C@@H]1CCCN1	3	9	3	9	3	1 (active)	1 (active)	1 (active)	1 (active)	1 (active)	1 (active)	1 (active)	1 (active)	1 (active)	1 (active)	1 (active)	1 (active)	1 (active)	1 (active)	1 (active)
O=C(CCCCCCC(=O)Nc1ccccc1)NO	≤ 0.3	1	1	1	1	1 (active)	1 (active)	1 (active)	1 (active)	1 (active)	1 (active)	1 (active)	1 (active)	1 (active)	1 (active)	1 (active)	1 (active)	1 (active)	1 (active)	1 (active)
